Data on 46 compounds can be found in PubChem BioAssay AID2685 (National Center for Advancing Translational Sciences (NCATS), 2010).

Among all 320,000 compounds or so, about 2,100 (0.66%) were called active. About 53% were inconclusive and are not listed. This is one part of a sample in which actives are shown more often than they occur. The call rests on the fitted dose curve; in most records, active means well fitted inhibition curve with a large enough effect in the signal ratio, with a control signal flat (not every such curve was filed as active); inconclusive means small, poorly fitted or top-dose-only effect, or effect the other way, or a change in a side signal; inactive means flat fitted curve, though single readings scatter; the % refers to the signal ratio.
Potency means the concentration at half of the fitted maximal effect.

The nature of this test: qHTS Assay for Lipid Storage Modulators in Drosophila S3 Cells.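 On cell number change: cells counted by Cell Tracker Red CMTPX staining in the red channel.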 On lipid storage change, negative = inhibition: on the % scale 0 is the no-effect control and ±100 the full control effect. The settings on record: BODIPY lipid droplet fluorescence, 18-24 h, cells fed with added oleic acid; cell number change: measured here: cell count max response; series mostly up to 46.1 µM; lipid storage change, negative = inhibition: at the top concentration. The gist of the method: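 Drosophila S3 cells got compounds at several concentrations plus oleic acid (400 uM solution). Laser-scanning cytometry with 488 nm excitation read lipid droplets at 500-530 nm and cells at 575-640 nm. Percent activity was relative to 20 uM Triacsin C.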
On to `CC12CN(S(=O)(=O)c3ccccc3)CC(C)(CN(S(=O)(=O)c3ccccc3)C1)C2`, for which the “lipid storage change, negative = inhibition” value is 1.31% (inactive) and the cell number change was 1.2%. The corresponding values for `CCn1c(SC)nnc1-c1sc2cc(Cl)ccc2c1Cl` are 22.8% (inactive) and -4.88%. For `O=C(Nc1nc2c(F)cc(F)cc2s1)C1CCN(C(=O)c2ccc(F)cc2)CC1`, the “lipid storage change, negative = inhibition” value is 25.4% (inactive) and the cell number change was 13.4%.

`CCn1c(=O)cc(SCC(=O)NCc2ccccn2)c2ccccc21`: the “lipid storage change, negative = inhibition” value was -9.58% (inactive).

With `Cc1ccc(C2C(C#N)=C(N)N(c3ncn[nH]3)C3=C2C(=O)CC(C)(C)C3)cc1` (configuration not stated), the compound was called inactive.

For `Cc1cccc(-n2ncc3c2CCCC3NC(=O)CCN2CCCO2)c1C` (configuration not stated), the “lipid storage change, negative = inhibition” value is -7.74% (inactive) and the cell number change was found to be -19.9%. For `COc1ccccc1OCC(=O)Nc1ccc(NC(=O)COc2ccccc2OC)cc1`, the “lipid storage change, negative = inhibition” value is -14.2% (inactive) and the cell number change worked out at -9.29%. As to `Cc1cc(C)cc(OCCCCn2cncn2)c1`, the “lipid storage change, negative = inhibition” value was 15.5% (inactive) and the cell number change stood at 7.77%. The corresponding values for `Cc1n[nH]c(=S)n1-c1ccccc1` are 0.353% (inactive) and 8.27%.

As to `COc1ccccc1NC(=O)C1CCCN(S(=O)(=O)c2cnc[nH]2)C1` (configuration not stated), the “lipid storage change, negative = inhibition” value is 7.37% (inactive) and the cell number change came out at 1.66%. The matching figures for `Cc1ccc(NC(=O)CSc2nnc(N)s2)cc1S(=O)(=O)N1CCCCC1`: -6.49% (inactive) and -23.8%. Turning to `Cc1oc2c(cc(NS(=O)(=O)c3ccc4c5c(cccc35)C(=O)N4)c3ccccc32)c1C(=O)OC(C)C`, the compound was classed as inactive and the cell number change is 10.8%. Take `Cc1cc(C=O)c(C)n1-c1cccc(C(=O)O)c1`: the result was inactive and the cell number change is 7.64%. Regarding `CCOC(=O)CSc1nc(Cc2ccccc2)nc2ccccc12`, the “lipid storage change, negative = inhibition” value is 0.223% (inactive). Take `CN(c1ccccc1)S(=O)(=O)c1cccc(NC(=O)CSc2nnc(C3CC3)n2C)c1`: the Potency is 23.1 µM (active) and the cell number change came out at 4.1%. For `O=C(CSc1nnnn1-c1ccccc1)N1N=CCC1c1ccccc1` (configuration not stated), the “lipid storage change, negative = inhibition” value is 5.81% (inactive) and the cell number change came out at -5.17%.

As to `COc1ccc(C(NC(=O)C(C)(C)C)NC(=O)C(C)(C)C)cc1`, the “lipid storage change, negative = inhibition” value was 1.97% (inactive) and the cell number change is -2.15%. Take `C=CCNC(=O)c1ccccc1NC(=O)c1ccc(Cl)c(S(=O)(=O)Nc2ccccc2)c1`: the “lipid storage change, negative = inhibition” value was -5.77% (inactive) and the cell number change amounted to -6.78%. The corresponding values for `CCC(=O)NC(=S)Nc1ccc(NC(=O)c2ccc([N+](=O)[O-])cc2Cl)cc1` are -10.6% (inactive) and -6.05%.

For `CN1C(C(=O)Nc2ccc(F)cc2F)=CC(c2cccs2)=NS1(=O)=O`, the “lipid storage change, negative = inhibition” value was -7.04% (inactive) and the cell number change came to -0.288%. The corresponding values for `COc1ccc(CC(=O)NCC(=O)N/N=C/c2c[nH]c3ccccc23)cc1` are 27.6% (inactive) and 14.2%.

For `Cc1ccc(S(=O)(=O)NNC2=NS(=O)(=O)c3ccccc32)c(C)c1`, the “lipid storage change, negative = inhibition” value was 6.11% (inactive) and the cell number change came out at -0.377%. As to `Cc1cc(C)cc(-n2c(N)c(C(=O)Nc3c(C)n(C)n(-c4ccccc4)c3=O)c3nc4ccccc4nc32)c1`, the “lipid storage change, negative = inhibition” value was -7.93% (inactive) and the cell number change turned out to be 0.326%. The corresponding values for `COc1ccc(NC(=O)CN(C)C(=O)c2ccc(COc3ccccc3)cc2)cc1` are 16.5% (inactive) and -6.23%. For `C=CCOc1ccccc1CN(CCc1ccccc1)C(=O)c1cccc(S(C)(=O)=O)c1`, the Potency was 4.11 µM (active) and the cell number change was 1.8%.

With `CC1=C(C(N)=O)C(c2cccs2)n2ncnc2N1` (configuration not stated), the “lipid storage change, negative = inhibition” value was -8.85% (inactive) and the cell number change was found to be -0.857%. The matching figures for `O=C(Cc1ncc(C(F)(F)F)cc1Cl)NNc1cccc(F)n1`: -0.459% (inactive) and 2.59%. The corresponding values for `C/C(=N\NC(=O)c1c([N+](=O)[O-])c(C)nn1C)c1ccc(NC(=O)C2CCCC2)cc1` are -5.01% (inactive) and 5.28%. In the case of `COc1ccc(NC(=O)COC(=O)C2CC(=O)N(Cc3ccc(C)cc3)C2)cc1` (configuration not stated), the Potency was 2.06 µM (active) and the cell number change was -4.17%. Consider `O=[N+]([O-])c1cccc(-c2nnc3n2CCCCC3)c1`, for which the outcome was inactive and the cell number change came out at 8.75%. Take `O=C(C1=C(O)C(=O)N(c2ncccn2)C1c1cccc(Cl)c1)c1ccco1` (configuration not stated): the Potency was 6.51 µM (active) and the cell number change was 5.29%.

Take `COc1cccc(NC(=O)CCc2nnc3ccc(N4CCN(c5cccc(OC)c5)CC4)nn23)c1`: the Potency is 9.2 µM (active) and the cell number change is -24.5%. With `CN(C)S(=O)(=O)N1CCC(Oc2cccc(C(=O)NC3CCCCCC3)c2)CC1`, the compound was called inactive.

For the compound `COc1ccc(-n2ncc3c2CC(C)(C)CC3NC(=O)c2ccnn2C)cc1` (configuration not stated), the Potency is 14.6 µM (active) and the cell number change was -19.1%.

With `CCn1c(SCC(=O)NC2CC2)nnc1C(C)Oc1ccccc1` (configuration not stated), the “lipid storage change, negative = inhibition” value is 5.84% (inactive). Consider `COc1ccc(C2CC(C(F)(F)F)n3nc(C(=O)O)cc3N2)cc1OC` (configuration not stated), for which the “lipid storage change, negative = inhibition” value was -2.01% (inactive) and the cell number change was found to be 20.6%. The corresponding values for `CCOC(=O)N1CCN(C(=O)CCCn2c(=S)[nH]c3ccsc3c2=O)CC1` are -5.9% (inactive) and -21.6%. As to `CC(C)(C)OC(=O)N1CCC[C@H]1c1nnc(SCc2ccccc2)o1`, the compound was classed as inactive and the cell number change is 10.4%. Consider `CCCCN1C(=O)/C(=c2\sc3nc(=O)c(-c4ccccc4)nn3c2=O)c2ccccc21`, for which the “lipid storage change, negative = inhibition” value is -21.2% (inactive) and the cell number change stood at -10.9%.

In the case of `Cc1ccc2c(CN3CCN(Cc4ccccc4)CC3)cc(=O)oc2c1`, the “lipid storage change, negative = inhibition” value is 15.3% (inactive) and the cell number change is 22.5%. The matching figures for `Cn1c(=O)c2sccc2n2c(CCCC(=O)NCc3ccc4c(c3)OCO4)nnc12`: 3.09% (inactive) and -24.9%. Take `Brc1ccc(CSc2nnc(-c3ccco3)o2)cc1`: the “lipid storage change, negative = inhibition” value was 4.11% (inactive) and the cell number change stood at -8.74%.

As to `COc1cc(NC(=O)CCc2c(C)[nH]c(=O)c(C#N)c2C)cc(OC)c1`, the Potency is 0.058 µM (active) and the cell number change was -2.94%. In the case of `CCOC(=O)c1cc(-c2ccccc2)n(Cc2cc(CC)no2)n1`, the Potency was 18.4 µM (active) and the cell number change was -3.23%. `O=C(Nc1ccc(OC(F)F)cc1)c1ncc(Cl)c(Cl)c1Cl`: the call was inactive and the cell number change amounted to 21.1%. On to `COc1ccc(-n2c(=O)c(CCC(=O)N(C)Cc3ccccc3C)nc3ccccc32)cc1`, for which the “lipid storage change, negative = inhibition” value was -8.19% (inactive) and the cell number change was 24.8%.
